This note sets out measurements from article PMC11006913.

Sequence of PROP1 (Homo sapiens, UniProt O75360 56-141) (O75360 56-141): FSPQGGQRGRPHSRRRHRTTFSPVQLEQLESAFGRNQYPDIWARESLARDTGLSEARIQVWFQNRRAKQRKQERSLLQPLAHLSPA
Sequence of HOXB4 (Homo sapiens, UniProt P17483 148-234) (P17483 148-234): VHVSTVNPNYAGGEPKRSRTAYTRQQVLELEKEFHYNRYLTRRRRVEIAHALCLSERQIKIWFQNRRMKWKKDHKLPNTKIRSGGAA

The first assay has as its target HOXB4 (Homo sapiens, UniProt P17483 148-234). Put plainly: PBM; 200 nM protein, PBS. The note with it: dsDNA, one strand shown.
For the sequence CCCGAGCC, the binding signal is 7.67 upbm affinity estimate (log intensity, higher = more binding, comparable within an allelic series).
On the same count and under the same terms, to GGATTCCC belongs 7.58 upbm affinity estimate (log intensity, higher = more binding, comparable within an allelic series); to CCGTGCGC, 7.73 upbm affinity estimate (log intensity, higher = more binding, comparable within an allelic series); to CAGTGTGC, 7.61 upbm affinity estimate (log intensity, higher = more binding, comparable within an allelic series).
Still for that read-out and setting: the value for CTTAAGCA was 10.1 upbm affinity estimate (log intensity, higher = more binding, comparable within an allelic series); that for AAGCTCTC was 7.48 upbm affinity estimate (log intensity, higher = more binding, comparable within an allelic series).
With GCCTCTCC, the binding signal is 7.31 upbm affinity estimate (log intensity, higher = more binding, comparable within an allelic series).
Same read-out and setting: the value for ATTACTTA was 12.1 upbm affinity estimate (log intensity, higher = more binding, comparable within an allelic series).
On to AGCATTAG, for which the binding signal was 10.5 upbm affinity estimate (log intensity, higher = more binding, comparable within an allelic series).
Still for that read-out and setting: the value for GATTATTA was 12.9 upbm affinity estimate (log intensity, higher = more binding, comparable within an allelic series); that for ATTAAAGC was 11.7 upbm affinity estimate (log intensity, higher = more binding, comparable within an allelic series).
AATATAAA: the binding signal is 10.6 upbm affinity estimate (log intensity, higher = more binding, comparable within an allelic series).

The next assay deals with SHOX (Homo sapiens, UniProt O15266 103-189). Put plainly: PBM; 200 nM protein, PBS. The note with it: dsDNA, one strand shown.
Sequence of SHOX (O15266 103-189): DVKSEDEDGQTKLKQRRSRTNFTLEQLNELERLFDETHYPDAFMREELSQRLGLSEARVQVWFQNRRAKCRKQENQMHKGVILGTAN
As for CATATGGG, the binding signal is 7.77 upbm affinity estimate (log intensity, higher = more binding, comparable within an allelic series).
Regarding ACTGTTAA, the binding signal is 8.56 upbm affinity estimate (log intensity, higher = more binding, comparable within an allelic series).
The same measure, in the same setting: the value for ATTATGCC was 9.49 upbm affinity estimate (log intensity, higher = more binding, comparable within an allelic series); that for GCATTAAA was 8.99 upbm affinity estimate (log intensity, higher = more binding, comparable within an allelic series); that for AATTTCGA was 8.68 upbm affinity estimate (log intensity, higher = more binding, comparable within an allelic series).
The same measure, in the same setting: the value for TAAATGGA was 8.78 upbm affinity estimate (log intensity, higher = more binding, comparable within an allelic series).
With TCATAACA, the binding signal was 8.35 upbm affinity estimate (log intensity, higher = more binding, comparable within an allelic series).
Turning to ATTCATGA, the binding signal is 8.41 upbm affinity estimate (log intensity, higher = more binding, comparable within an allelic series).
Still for that read-out and setting: the value for AAATTATC was 10.4 upbm affinity estimate (log intensity, higher = more binding, comparable within an allelic series); that for GAATTAGA was 9.8 upbm affinity estimate (log intensity, higher = more binding, comparable within an allelic series).
Same read-out and setting: the value for AAACTAAG was 8.12 upbm affinity estimate (log intensity, higher = more binding, comparable within an allelic series); that for GCTGATGA was 8.21 upbm affinity estimate (log intensity, higher = more binding, comparable within an allelic series).
On the same count and under the same terms, the value for AGTAAACG was 8.05 upbm affinity estimate (log intensity, higher = more binding, comparable within an allelic series); that for CCCATTTA was 8.95 upbm affinity estimate (log intensity, higher = more binding, comparable within an allelic series).
For the sequence ACGTAATC, the binding signal was 8.86 upbm affinity estimate (log intensity, higher = more binding, comparable within an allelic series).
Still for that read-out and setting: the value for CATTTTCC was 8.3 upbm affinity estimate (log intensity, higher = more binding, comparable within an allelic series); that for CTATCATC was 8.16 upbm affinity estimate (log intensity, higher = more binding, comparable within an allelic series).
Same read-out and setting: to AGATATTG belongs 8.52 upbm affinity estimate (log intensity, higher = more binding, comparable within an allelic series); to GAACTAAA, 8.27 upbm affinity estimate (log intensity, higher = more binding, comparable within an allelic series).
The same measure, in the same setting: to AATCGGTA belongs 8.66 upbm affinity estimate (log intensity, higher = more binding, comparable within an allelic series); to TCAAGTAA, 8.54 upbm affinity estimate (log intensity, higher = more binding, comparable within an allelic series); to GATTGAGA, 8.1 upbm affinity estimate (log intensity, higher = more binding, comparable within an allelic series).
With CTTATAGA, the binding signal was 8.03 upbm affinity estimate (log intensity, higher = more binding, comparable within an allelic series).
Turning to CTCAATAA, the binding signal is 9.16 upbm affinity estimate (log intensity, higher = more binding, comparable within an allelic series).
Take GTGCTTAA: the binding signal is 9.04 upbm affinity estimate (log intensity, higher = more binding, comparable within an allelic series).
On to AATGGTAC, for which the binding signal is 8.43 upbm affinity estimate (log intensity, higher = more binding, comparable within an allelic series).
Turning to CCAGATAA, the binding signal is 8.47 upbm affinity estimate (log intensity, higher = more binding, comparable within an allelic series).
On to ATCTATTG, for which the binding signal was 8.32 upbm affinity estimate (log intensity, higher = more binding, comparable within an allelic series).

The target of a further assay is HOXB4 (Homo sapiens, UniProt P17483 148-234, V174I). The assay can be described thus: PBM; 200 nM protein, PBS. As to conditions: dsDNA, one strand shown.
Sequence of HOXB4 (Homo sapiens, UniProt P17483 148-234, V174I) (P17483 148-234 V174I): as the sequence (P17483 148-234) above, with V27I counted along it
Regarding CCCGAGCC, the binding signal is 7.83 upbm affinity estimate (log intensity, higher = more binding, comparable within an allelic series).
In the case of GGATTCCC, the binding signal was 7.52 upbm affinity estimate (log intensity, higher = more binding, comparable within an allelic series).
Same read-out and setting: to CCGTGCGC belongs 7.75 upbm affinity estimate (log intensity, higher = more binding, comparable within an allelic series).
Regarding CAGTGTGC, the binding signal is 7.69 upbm affinity estimate (log intensity, higher = more binding, comparable within an allelic series).
For CTTAAGCA, the binding signal was 10.1 upbm affinity estimate (log intensity, higher = more binding, comparable within an allelic series).
On the same count and under the same terms, the value for AAGCTCTC was 7.53 upbm affinity estimate (log intensity, higher = more binding, comparable within an allelic series).
Same read-out and setting: to GCCTCTCC belongs 7.24 upbm affinity estimate (log intensity, higher = more binding, comparable within an allelic series); to ATTACTTA, 12.5 upbm affinity estimate (log intensity, higher = more binding, comparable within an allelic series); to AGCATTAG, 10.7 upbm affinity estimate (log intensity, higher = more binding, comparable within an allelic series).
On to GATTATTA, for which the binding signal is 13.5 upbm affinity estimate (log intensity, higher = more binding, comparable within an allelic series).
As for ATTAAAGC, the binding signal is 11.9 upbm affinity estimate (log intensity, higher = more binding, comparable within an allelic series).
Take AATATAAA: the binding signal is 10.7 upbm affinity estimate (log intensity, higher = more binding, comparable within an allelic series).

Another assay concerns the target PROP1 (Homo sapiens, UniProt O75360 56-141). The assay can be described thus: PBM; 200 nM protein, PBS. As to conditions: dsDNA, one strand shown.
Take GGATTCCC: the binding signal is 6.63 upbm affinity estimate (log intensity, higher = more binding, comparable within an allelic series).
The same measure, in the same setting: the value for CAGTGTGC was 6.79 upbm affinity estimate (log intensity, higher = more binding, comparable within an allelic series); that for AAGCTCTC was 6.71 upbm affinity estimate (log intensity, higher = more binding, comparable within an allelic series).
Still for that read-out and setting: the value for GCCTCTCC was 6.75 upbm affinity estimate (log intensity, higher = more binding, comparable within an allelic series).

A further assay deals with PROP1 (Homo sapiens, UniProt O75360 56-141, R99H). Put plainly: PBM; 200 nM protein, PBS. The note with it: dsDNA, one strand shown.
Sequence of PROP1 (Homo sapiens, UniProt O75360 56-141, R99H) (O75360 56-141 R99H): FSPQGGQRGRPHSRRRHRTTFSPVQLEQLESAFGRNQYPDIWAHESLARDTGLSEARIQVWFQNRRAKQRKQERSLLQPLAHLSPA
Consider GGATTCCC, for which the binding signal was 6.7 upbm affinity estimate (log intensity, higher = more binding, comparable within an allelic series).
Still for that read-out and setting: to CAGTGTGC belongs 6.58 upbm affinity estimate (log intensity, higher = more binding, comparable within an allelic series); to AAGCTCTC, 6.64 upbm affinity estimate (log intensity, higher = more binding, comparable within an allelic series); to GCCTCTCC, 6.63 upbm affinity estimate (log intensity, higher = more binding, comparable within an allelic series).

The next assay deals with PROP1 (Homo sapiens, UniProt O75360 56-141, F88S). Put plainly: PBM; 200 nM protein, PBS. As to conditions: dsDNA, one strand shown.
Sequence of PROP1 (Homo sapiens, UniProt O75360 56-141, F88S) (O75360 56-141 F88S): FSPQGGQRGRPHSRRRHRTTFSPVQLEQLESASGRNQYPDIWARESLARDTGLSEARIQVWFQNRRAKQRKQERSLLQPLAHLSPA
On to GGATTCCC, for which the binding signal was 6.49 upbm affinity estimate (log intensity, higher = more binding, comparable within an allelic series).
On the same count and under the same terms, the value for CAGTGTGC was 6.78 upbm affinity estimate (log intensity, higher = more binding, comparable within an allelic series).
In the case of AAGCTCTC, the binding signal is 6.84 upbm affinity estimate (log intensity, higher = more binding, comparable within an allelic series).
On the same count and under the same terms, the value for GCCTCTCC was 6.67 upbm affinity estimate (log intensity, higher = more binding, comparable within an allelic series).
